# From PubChem BioAssay AID2253 (Southern Research Specialized Biocontainment Screening …, 2010)
# The campaign covered roughly 2,200 compounds. About 1,300 (59%) were called active. No rule for the calls is given here. So high a share suggests a set chosen from earlier hits. These entries were drawn from the full list. Results with a measured potency or affinity are listed apart.
# Assay: human monocytic cell viability reduction – S. typhimurium screen hits, cytotoxicity control for Salmonella PhoP regulon inhibitors, dose response (AID 2253)
# Details: THP-1 viability, CellTiter-Glo luminescence, 72 h; series mostly up to 50 µM
row,SMILES,outcome
1,CSc1nsc(SCC(=O)Nc2ccc(C(C)=O)cc2)n1,inactive
2,CCCc1nc2c(o1)CC(CC(C)SCC)CC2=O (centres undefined),inactive
3,Cc1cc(Oc2ccc(-c3nnc(-c4ccccc4)o3)cc2[N+](=O)[O-])ccc1Cl,inactive
4,C=CCOc1ccc(Br)cc1/C=N/O,inactive
5,CCOC(=O)CCCNC(=O)COC(=O)CCC(=O)c1ccc(F)cc1,inactive
6,COc1ccccc1N1CCN(C/C(O)=C(\C#N)c2nc(-c3ccccc3)cs2)CC1,inactive
7,Cc1cc(C)nc(NC(=O)Cc2cccs2)n1,inactive
8,Cc1oc(CC(C)C)c(CN2CCCC2)c1C(=O)O,inactive
9,O=C(O)C1(P(=O)(c2ccccc2)c2ccccc2)CCC1,inactive
10,O=C(O)CCc1nnc2n(Cc3ccc(F)cc3)c(=O)c3ccccc3n12,inactive
11,CC1Cc2ccccc2N1C(=O)COC(=O)c1ccc(S(=O)(=O)N(C)C)cc1 (centres undefined),inactive
12,CCSc1nc(C2CC2)cc(-c2cccs2)c1C#N,inactive
13,Cc1ccc(-n2nc(-c3ccc(N)cc3)cc2N)cc1,inactive
14,O=c1cc(O)nc(SCc2ccccc2Cl)[nH]1,inactive
15,O=C(O)CCS(=O)(=O)c1ccc(-c2ccccc2)cc1,inactive
16,Cc1c(Cl)cccc1NC(=O)CSCC(N)=O,inactive
17,O=C(NC(NC(=S)Nc1ccc(Cl)cc1)C(Cl)(Cl)Cl)c1ccco1 (centres undefined),inactive
18,CCC(C)NC(=O)c1cn(CC)c2cc(N3CCN(C)CC3)c(F)cc2c1=O (centres undefined),inactive
19,NC(=O)C1(NC(=O)[C@@H]2CC3(CC(c4cccc(NC(=O)[C@@H]5CCC(=O)N5)c4)=NO3)CN2C(=O)Cc2ccc(Cl)cc2)CC1 (some centres undefined),inactive
20,COCCNC(=O)c1ccc(C(=O)NCCOC)s1,inactive
21,CCn1cc(C(=O)OCC(=O)Nc2ccc(S(=O)(=O)N3CCCC3)cc2)c(=O)c2ccc(C)nc21,inactive
22,COc1cc(S(=O)(=O)N2CCCCC2)ccc1NC=O,inactive
23,O=C(OCC(=O)c1ccc(S(=O)(=O)N2CCCC2)cc1)C1=COCCO1,inactive
24,O=C(CCC(=O)c1cccs1)OCC(=O)N1CCN(S(=O)(=O)c2ccccc2)CC1,inactive
25,CCOC(=O)N1CCN(C(=O)c2ccc(NC(=O)c3ccc(C)cc3)cc2)CC1,inactive

row,SMILES,outcome
1,Cc1nnc(SC(C)C(=O)Nc2ccc(S(=O)(=O)N3CCCCCC3)cc2)s1 (centres undefined),inactive
2,Cc1cc(C)c2c(=O)[nH]c(SCC(=O)Nc3ccc(N(C)C)cc3)nc2n1,inactive
3,Cc1cccc(C(=O)O/N=C2\CCSc3ccc(C)cc32)c1,inactive
4,CC1(C)CC(=O)C(C=Nc2ccc(Cl)cn2)=C(O)C1,inactive
5,CN1CCN(c2cc3c(cc2F)c(=O)c(C(=O)O)cn3CCF)CC1,inactive
6,Cc1cc(C(=O)NCc2ccco2)no1,inactive
7,CC(C)(C)NS(=O)(=O)c1ccc(CCC(=O)N2CCOCC2)cc1,inactive
8,CCOC(=O)C1=C(c2ccccc2)N=C2SCC(=O)N2C1c1ccc(O)c(OC)c1 (centres undefined),inactive
9,COc1ccc(-c2csc(NC(=O)C3CCCO3)n2)cc1 (centres undefined),inactive
10,COc1ccc(-c2nnc(SCC(=O)NCc3ccco3)o2)cc1,inactive
11,CCN(C(C)=O)c1nc(CSc2nnc(NC(C)C)s2)cs1,inactive
12,COc1ccc(/C=N/NC(=O)c2ccc3c(c2)OCCO3)cc1[N+](=O)[O-],inactive
13,O=C(CN1CCCCCC1)Nc1cccc(Br)c1,inactive
14,O=C(CN1CCCCC1)Nc1cccc(Br)c1,inactive
15,O=C(c1cccc(S(=O)(=O)N2CCOCC2)c1)N1CCCC1,inactive
16,CCOC(=O)C1=CSC2=NS(=O)(=O)CCN12,inactive
17,CC(=O)N1CCC(N(CCN2CCOCC2)C(=S)Nc2cccc(C)c2C)CC1,inactive
18,Cc1nc(N2CCN(Cc3ccccc3)CC2)nc2c1C(=O)CC(C)C2 (centres undefined),inactive
19,O=c1cc(CSc2nc(NCc3ccccc3)c3ccccc3n2)nc2ccc(Cl)cn12,inactive
20,CNc1ncc(Cc2ccccc2)s1,inactive
21,CCOC(=O)c1ccc(NC(=O)Nc2cc(C)on2)cc1,inactive
22,CCOC(=O)Nc1ccc(C)cc1C,inactive
23,CCOC(=O)C1CCCN(C(=O)c2sc3nc(C)nc(N4CCOCC4)c3c2C)C1 (centres undefined),inactive
24,CCCCNC(=O)Oc1cccc(N2CCCC2=O)c1,inactive
25,CCCOc1ccc(C(=O)CCC(=O)OCC(=O)N2CC(=O)Nc3ccccc32)cc1,inactive

row,SMILES,outcome
1,O=S1(=O)C=CC(Nc2ccccc2)C1 (centres undefined),inactive
2,CC(C)N(Cc1nc(-c2ccccc2)no1)C(=O)CN(C)S(=O)(=O)c1ccccc1,inactive
3,C[C@H]1COc2c(N3CCN(C)CC3)c(F)cc3c(=O)c(C(=O)O)cn1c23,inactive
4,Cc1nc(-c2ccccc2)cc(=O)[nH]1,inactive
5,Cc1ccc(Oc2nnc(-c3ccccc3)c3ccccc23)cc1,inactive
6,COC(=O)c1cc(C#N)c(Oc2cccc(C)c2C)nc1C,inactive
7,COc1ccc(NC(=O)ON=C2c3ccccc3-c3ccccc32)cc1,inactive
8,Cc1ccc(C(=O)Nc2ccccc2C(N)=O)o1,inactive
9,NC(=O)c1ccccc1N=Cc1ccccn1,inactive
10,Cc1scc(C(=O)O)c1-c1c(C(=O)O)csc1C,inactive
11,CN(CC(=O)NCc1cccc(F)c1)C(=O)c1ccco1,inactive
12,COC(=O)c1ccc(Sc2ccccc2NS(=O)(=O)c2ccc(C)cc2)nc1,inactive
13,COc1cc(OC)c(C(=O)Nc2ccc(S(=O)(=O)Nc3ncccn3)cc2)cc1OC,inactive
14,N/C(=N\c1nc2ccccc2o1)NC(=O)c1ccccc1F,inactive
15,CCCOc1ccc(/C=N/O)cc1,inactive
16,O=C1CN(C(=O)COC(=O)CCC(=O)c2ccc3c(c2)OCCO3)c2ccccc2N1,inactive
17,CC(=O)NC12CC3CC(C1)CC(C(=O)OCC(=O)c1ccc4c(c1)OCCO4)(C3)C2,inactive
18,Cn1c(NCc2cccs2)nc2ccccc21,inactive
19,O=C(CSC1CCCCC1)Nc1ccccc1Br,inactive
20,CN1CCN(S(=O)(=O)c2ccc(N)cc2)CC1,inactive
21,COc1cc(C=O)ccc1OCCCOc1ccccc1[N+](=O)[O-],inactive
22,O=C(CNC(=O)c1ccco1)OCC(=O)c1ccc2c(c1)CCCC2,inactive
23,CC(C)(C)C1CCC2(CC1)Nc1cccc3cccc(c13)N2,inactive
24,Cc1ccc(C(=O)NCC(=O)OCC(=O)N2CCCc3ccccc32)cc1,inactive
